# A selection: hits, their analogues and other compounds. The true share with any hit is near 1.6%.
# KCNQ2 enhance: potentiators of rat KCNQ2 potassium channel | CHO-K1 KCNQ2, FluxOR thallium flux fluorescence; active compounds read high | B-score at 10 µM | hit rate 0.54% among 310,000 | AID 2239;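 active means fluorescence ratio B-score at least 3 SD of library B-scores, with initial fluorescence B-score within 3 of them, cut at about 5.3 in these data; same plate scores as AID 2156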;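 further: B-score of peak minus minimum over baseline fluorescence ratio after K+ and Tl+ stimulus; positive B-score means potentiation of KCNQ2 with more thallium influx and brighter signal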
# Target sequence (O88943 whole entry, looked up): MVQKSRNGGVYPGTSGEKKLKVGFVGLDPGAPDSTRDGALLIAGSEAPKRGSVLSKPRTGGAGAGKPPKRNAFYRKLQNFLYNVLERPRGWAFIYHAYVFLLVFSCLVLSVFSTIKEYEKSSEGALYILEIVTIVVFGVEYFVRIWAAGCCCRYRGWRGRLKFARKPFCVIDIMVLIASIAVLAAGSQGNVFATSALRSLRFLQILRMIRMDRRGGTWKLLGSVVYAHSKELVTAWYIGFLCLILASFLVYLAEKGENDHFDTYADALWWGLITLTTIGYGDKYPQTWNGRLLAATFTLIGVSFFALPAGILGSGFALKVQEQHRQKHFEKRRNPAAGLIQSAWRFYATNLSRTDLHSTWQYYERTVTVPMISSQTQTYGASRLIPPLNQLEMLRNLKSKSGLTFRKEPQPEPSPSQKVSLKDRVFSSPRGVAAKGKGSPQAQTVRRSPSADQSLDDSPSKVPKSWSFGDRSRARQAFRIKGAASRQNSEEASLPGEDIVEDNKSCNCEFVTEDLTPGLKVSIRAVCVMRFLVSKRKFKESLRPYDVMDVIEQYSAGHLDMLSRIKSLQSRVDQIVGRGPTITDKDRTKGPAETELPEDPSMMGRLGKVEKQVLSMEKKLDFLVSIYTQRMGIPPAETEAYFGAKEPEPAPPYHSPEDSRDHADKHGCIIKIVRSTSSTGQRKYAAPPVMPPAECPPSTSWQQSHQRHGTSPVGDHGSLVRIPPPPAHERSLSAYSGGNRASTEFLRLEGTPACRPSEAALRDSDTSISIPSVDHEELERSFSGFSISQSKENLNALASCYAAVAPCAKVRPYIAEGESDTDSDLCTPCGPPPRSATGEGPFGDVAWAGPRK
# KCNQ2 inh: KCNQ2 (rat) channel inhibition. CHO-K1 KCNQ2, FluxOR thallium flux, 20 min; active compounds read low. B-score at 10 µM. hit rate 1.1% among 310,000;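 active means fluorescence ratio B-score at most minus 3 library SDs, with starting brightness B-score within 2 library SDs, cut at about -5.5 in these data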
# An asterisk follows results filed as active; i = inactive; nt = no result given.
SMILES,KCNQ2 enhance,KCNQ2 inh
CN(C(=O)COC(=O)C1CCN(S(=O)(=O)c2c(Cl)cccc2Cl)CC1)C1CCCCC1,nt,i
COc1ccc(NS(=O)(=O)c2cccs2)cc1S(=O)(=O)N1CCCCC1,1.21,i
O=C(CNC(=O)c1ccccc1)OCCCOC(=O)CNC(=O)c1ccccc1,0.96,i
Cc1ccc(C)c2[nH]c(=O)c(C(c3nnnn3C3CCCC3)N3CCOCC3)cc12 (stereo not drawn),-6.08,-6.08*
COc1cc2nc(Nc3ccc(C)c(C)c3)nc(N)c2cc1OC,nt,i
CCCCn1c(N)c(N(CCOC)C(=O)c2ccco2)c(=O)[nH]c1=O,0.15,i
CC1CCN(S(=O)(=O)c2cc3c4c(c2)C(C)C(=O)N4CCC3)CC1 (stereo not drawn),nt,i
COc1cc(CCCN2C(=O)C(=O)NC[C@H]2Cc2cccc3ccccc23)cc(OC)c1OC,9.64*,i
O=C(NCC1CC1)c1cc([N+](=O)[O-])cc([N+](=O)[O-])c1,0.67,i
Cn1c(O)c(N=Nc2nc(-c3ccccc3)cs2)c2ccccc21,21.9*,i
CC1CCN(C(=O)c2ccccc2SCC(=O)NCC2CCCCC2)CC1,-6.01,-6.01*
O=C(Nc1ccccc1O)C(c1ccccc1)c1ccccc1,-6.45,-6.45*
COC(C(=O)Nc1ccnn1C1CCN(Cc2ccc(C)s2)CC1)c1ccccc1 (stereo not drawn),3.23,i
COC(=O)C1CSC(c2ccc(Cl)cc2)N1C(=O)c1ccccc1 (stereo not drawn),nt,i
Cc1ccc(C(=O)Nc2cc(C(F)(F)F)ccc2N2CCCCC2)cc1[N+](=O)[O-],-7.16,-7.16*
COc1cccc(CN2CCN(C(=O)c3cc(-c4cccnc4)nc4ccc(C)cc34)CC2)c1,-7.35,-7.35*
FC(F)(F)c1ccc(C2[C@H]3CN(Cc4cccnc4)[C@H](c4ccccc4)C34CC2(c2cccnc2)C4)cc1 (stereo partly drawn),-7.17,-7.17*
Cc1nc(NC(=O)C2CC2)sc1C(=O)N1CCCCC1,1.16,i
Cc1cc(C)c(NC(=O)C2CCCCN2C)c(C)c1 (stereo not drawn),nt,i
CN(C)c1cccc(C(=O)OC(C(=O)Nc2ccc(Cl)cc2C(F)(F)F)c2ccccc2)c1 (stereo not drawn),-8,-8*
CC(=O)c1nnn(-c2ccc([N+](=O)[O-])cc2)c1C,0.56,i
O=C(NC1CCCC1)C(c1ccccc1)N(Cc1ccc2c(c1)OCO2)C(=O)Cc1cccs1 (stereo not drawn),0.05,i
COc1ccc(-c2cccc(NC(=O)COc3ccc(Cl)cc3)c2)nn1,0.58,i
COc1ccc(S(=O)(=O)Nc2ccc(-n3cccc3)cc2)cc1,nt,i
COc1ccc(CSCC(=O)Nc2ccccc2)cc1[N+](=O)[O-],nt,i
SMILES,KCNQ2 enhance,KCNQ2 inh
C/C(CCN1CCc2nc(-c3ccccc3)c(-c3ccccc3)cc2C1)=N\O[C@@H](C)c1cc(-c2c(C)cc(C)cc2C)no1,nt,i
Cc1ccc(-c2ccc(C(=O)Nc3ccccc3)o2)c2ccccc12,-5.71,-5.71*
NC(=O)CC(NC(=O)Cc1ccc(Cl)cc1)c1ccc(NC2CC3CCC2C3)c([N+](=O)[O-])c1 (stereo not drawn),3.52,i
Cc1ccc(S(=O)(=O)CCC(=O)NC2CCCC2)cc1,0.35,i
COC(=O)c1ccccc1NC(=O)c1ccccc1N(C)S(=O)(=O)c1ccccc1,nt,i
CCc1ccc(-n2ccc(=O)c(C(=O)O)n2)cc1,0.38,i
COc1ccccc1NC(=O)COc1ccccc1C(=O)c1cnn(-c2ccccc2)c1,-6.05,-6.05*
O=C(Nc1ccc(Cl)c(Cl)c1)Nc1ccc(Br)cc1F,nt,i
O=C(NNC(=S)Nc1ccc(OC(F)F)cc1)c1cc2c(s1)CCCC2,0.1,i
COC(=O)Cn1c(=O)c2c(nc(Br)n2Cc2ccccc2Cl)n(C)c1=O,-5.84,-5.84*
COc1cc2c(c3oc(-c4ccccc4)cc(=O)c13)C=CC(C)(C)O2,-5.96,-5.96*
C(=C1/CCCC2=C1Nc1ncnn1C2c1ccccc1)/c1ccccc1 (stereo not drawn),-6.52,-6.52*
Cn1c(CNC(=O)OC(C)(C)C)nnc1SCC(=O)N1CCOCC1,nt,i
CNC(=S)N/N=C/C1=CCC2CC1C2(C)C (stereo not drawn),1.44,i
Cn1c(CNC(=O)CNC(=O)c2ccc(F)cc2)cc(=O)n(C)c1=O,0.08,i
COC(=O)c1ccc(NC(=O)C2CC3CCC2C3)cc1 (stereo not drawn),1.25,i
COc1ccc(CNCC(O)(c2ccccc2)c2ccc(F)cc2)cc1OC (stereo not drawn),0.98,i
CCC(C(=O)N1CCOCC1)n1c2ccccc2c2nc(=O)cc(C)n21 (stereo not drawn),3,i
S=C(NCc1ccc2c(c1)OCO2)NC1CC1,0.43,i
Cc1nnc(SC/C=C/c2ccccc2)n(N)c1=O,1.5,i
COc1ccc(C2=NN(C(=O)CSc3nc(=O)n4cccc(C)c4n3)C(c3ccc(C)cc3)C2)cc1 (stereo not drawn),-7.41,-7.41*
CC(C)CNC(=O)c1nc(-c2ccccc2)n(-c2ccccc2)n1,nt,i
COCC(C)NS(=O)(=O)c1ccc(C(=O)NC(Cc2ccccc2)c2ccccc2)cc1 (stereo not drawn),-7.78,-7.78*
Cc1oc2ccc(NS(=O)(=O)c3ccc(C(C)(C)C)cc3)cc2c1C(=O)Nc1ccccc1,-6,-6*
C=CCN(c1ccccc1)S(=O)(=O)c1cccc(C(=O)NCC(c2ccc(F)cc2)N2CCOCC2)c1 (stereo not drawn),-6.03,-6.03*
SMILES,KCNQ2 enhance,KCNQ2 inh
COc1cc(OC)c(-c2noc(C(=O)OC(C)(C)C)c2C(=O)OC(C)(C)C)c(OC)c1,nt,i
COc1cc(NC(=S)NCc2ccc(S(N)(=O)=O)cc2)c(OC)cc1Cl,nt,i
O=S(=O)(NC1CCCCC1)c1ccc(N2CCOCC2)nc1,nt,i
COC(=O)c1c(NC(=O)C(=O)N2CCOCC2)sc2c1CCCC2,2.29,i
Cc1nc(C(F)(F)F)ccc1C(=O)Nc1ccccc1N1CCOCC1,0.47,i
CCOC(=O)N1CCN(S(=O)(=O)N2CCCC(C(=O)NCCc3ccc(C)cc3)C2)CC1 (stereo not drawn),0.33,i
Cc1ccc(N(C)S(=O)(=O)c2cccc(C(=O)NCC(c3cccs3)N3CCOCC3)c2)cc1 (stereo not drawn),-6.82,-6.82*
COc1ccc(C(=O)N2CCOC2CNC(=O)C(=O)NCCc2ccccc2OC)cc1 (stereo not drawn),nt,i
CC(C)Sc1nc(N2CCOCC2)c2c(c1C#N)CC(C)(C)SC2,-6.21,-6.21*
CC(C)c1ccc(/C=C2\SC(=O)N(CC(=O)NCCCn3ccnc3)C2=O)cc1,nt,i
O=C(Nc1ccccc1F)c1cc(-c2ccco2)nc2ccccc12,0.04,i
O=C(Oc1ccccc1)c1cc2ccccc2oc1=O,nt,i
CCOC(=O)c1c(C)oc2ccc(O)c(CN(C)C)c12,0.06,i
COc1ccc(-c2c[n+](CC(=O)c3ccccc3)c3n2CCCCC3)cc1,nt,i
Cc1nn(C)c(C(=O)NNC(=S)Nc2ccc(F)cc2)c1[N+](=O)[O-],nt,i
Cc1cc(OCc2cc(C(=O)N(C)CCOc3ccccc3)no2)cc(C)c1Cl,-5.66,-5.66*
COc1cccc(-n2c(SCc3cc(=O)oc4cc(O)c(O)cc34)nc3ccccc3c2=O)c1,-6.11,-6.11*
CC(OC(=O)c1cc(S(=O)(=O)N2CCOCC2)ccc1F)C(=O)NCc1ccc2c(c1)OCO2 (stereo not drawn),0.42,i
C/C=C/c1ccc(OCCCCOc2ccccc2C(C)=O)c(OC)c1,-7.47,-7.47*

# Source: PubChem BioAssay (Johns Hopkins Ion Channel Center)
